{
  "source": "PubChem BioAssay AID430",
  "about": "(Sanford-Burnham Center for Chemical Genomics, 2006)",
  "note": "Among all 63,000 compounds or so, about 1,100 (1.7%) were called active. What follows is part of a selection rich in actives, with near analogues and random picks from the rest. Measured potencies and affinities stand elsewhere. Values without a mark were called inactive. Rule as the data show it: active = cytotoxicity above about 50%; inactive = the rest.",
  "data": [
    {"test": "HPDE-C7 pancreatic duct cell viability loss – fluorescence, HTS (AID 430);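 also: cells exposed to compound for 48 hours before viability readout; 0% = vehicle and 100% = reference cytotoxic drug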", "details": "HPDE-C7 pancreatic duct cells viability, at 10 µM, stronger effect = higher value", "values": [
      {"smiles": "COc1ccccc1-c1nc(-c2ccncc2)no1", "cytotoxicity": "2.1%"},
      {"smiles": "CCc1nnc(NC(=O)CSc2nc(C)c3c(c2C#N)CCCC3)s1", "cytotoxicity": "76.3% (active)"},
      {"smiles": "O=C(Nc1ccc2nc(-c3ccco3)[nH]c2c1)c1cccs1", "cytotoxicity": "8%"},
      {"smiles": "COc1ccc(-c2nnc(NC(=O)c3ccccc3C)o2)cc1", "cytotoxicity": "1.9%"},
      {"smiles": "COc1cccc(N2CCN(c3ncnc4c3[nH]c3ccc(F)cc34)CC2C)c1", "note": "(stereo unspecified)", "cytotoxicity": "114% (active)"},
      {"smiles": "CCOC(=O)N1CCN(c2c(NCc3cccs3)c(=O)c2=O)CC1", "cytotoxicity": "46.8%"},
      {"smiles": "Cc1ccccc1-c1noc(-c2cccs2)n1", "cytotoxicity": "-7.3%"},
      {"smiles": "O=C(Cn1nnc(-c2ccccc2NC(=O)c2cccs2)n1)Nc1ccccc1", "cytotoxicity": "-6.9%"},
      {"smiles": "COc1cccc(C2=NOC(C(=O)NCc3ccc(F)cc3)C2)c1", "note": "(stereo unspecified)", "cytotoxicity": "60.3% (active)"},
      {"smiles": "CCOC(=O)n1ccc(C(=O)Nc2ccccc2F)n1", "cytotoxicity": "-0.9%"},
      {"smiles": "O=C(NCCN1CCc2ccccc2C1)Nc1ccc(F)cc1", "cytotoxicity": "-10.7%"},
      {"smiles": "COc1ccc(C2=NOC(C(=O)NCc3ccccc3)C2)cc1", "note": "(stereo unspecified)", "cytotoxicity": "54.5% (active)"},
      {"smiles": "CCOCCCNC(=O)N[C@@H](Cc1ccccc1)C(=O)OC", "cytotoxicity": "0.6%"},
      {"smiles": "Cc1noc(C)c1CSc1ncnc2ccccc12", "cytotoxicity": "4.7%"},
      {"smiles": "Cn1c(Cl)cnc1C1CC(=O)c2cc(Cl)ccc2O1", "note": "(stereo unspecified)", "cytotoxicity": "69.6% (active)"},
      {"smiles": "CCCCOC(=O)c1[nH]c2c(c1C)C(=O)CC(c1cc(OC)c(OC)c(OC)c1)C2", "note": "(stereo unspecified)", "cytotoxicity": "-7.3%"},
      {"smiles": "CCCn1c(NCc2ccco2)nc2ccccc21", "cytotoxicity": "2%"},
      {"smiles": "COc1ccc(CCNC(=O)c2cc3ccccn3n2)c(OC)c1OC", "cytotoxicity": "-7%"},
      {"smiles": "Cc1ccc2cc3cc(C(=O)N4CCN(C(=O)c5ccco5)CC4)sc3nc2c1", "cytotoxicity": "-0.9%"},
      {"smiles": "C=CCc1cc(C)ccc1OCC(O)CN1CCN(c2ccccc2)CC1", "note": "(stereo unspecified)", "cytotoxicity": "22.9%"},
      {"smiles": "Cc1nc(SCc2c(F)cccc2Cl)c2c(=O)n(C)c(=O)n(C)c2n1", "cytotoxicity": "-26.2%"},
      {"smiles": "COc1ccccc1S(=O)(=O)Cc1ccc(C(=O)N2CCN(c3ccccc3)CC2)o1", "cytotoxicity": "-24.2%"},
      {"smiles": "COc1ccc(CN(C(=O)c2ccccc2OC)C2CCS(=O)(=O)C2)cc1", "note": "(stereo unspecified)", "cytotoxicity": "-0.4%"},
      {"smiles": "COc1ccccc1-c1nnc(NC(=O)c2ccc(S(=O)(=O)N(C)Cc3ccccc3)cc2)o1", "cytotoxicity": "55.9% (active)"},
      {"smiles": "CCOC(=O)Cc1csc(NC(=O)CSc2ncnc3c2cnn3-c2ccccc2Cl)n1", "cytotoxicity": "57.4% (active)"},
      {"smiles": "Cc1cc(C)n2c(Br)c(CSc3nc4ccccc4o3)nc2n1", "cytotoxicity": "3.3%"},
      {"smiles": "Cc1cc(C(=O)CSc2nnc(Nc3ccccc3)s2)c(C)n1CC1CCCO1", "note": "(stereo unspecified)", "cytotoxicity": "2.6%"},
      {"smiles": "FC(F)C(F)(F)C(F)(F)C(F)(F)c1cc(-c2ccccc2)n[nH]1", "cytotoxicity": "83.3% (active)"},
      {"smiles": "CC(NC(=O)NC1CCCCC1)C(c1cccs1)N1CCOCC1", "note": "(stereo unspecified)", "cytotoxicity": "-7.5%"},
      {"smiles": "CN1CCN(CCC(=O)N2c3ccccc3Sc3ccc(Cl)cc32)CC1", "cytotoxicity": "17.5%"},
      {"smiles": "Cc1ccc(-n2c(SCC(=O)Nc3ccc4c(c3)OCO4)nnc2-c2ccoc2C)cc1", "cytotoxicity": "36.3%"},
      {"smiles": "Cc1cc2n(n1)C(c1ccccc1)Nc1ccccc1-2", "note": "(stereo unspecified)", "cytotoxicity": "-1.8%"},
      {"smiles": "COc1cc(CC(=O)Oc2ccc3c(c2)OCO3)cc(OC)c1OC", "cytotoxicity": "28.4%"},
      {"smiles": "COC(=O)c1ccc2c(=O)n(CCC3=CCCCC3)c(SCC(=O)N3CCCC3)nc2c1", "cytotoxicity": "-13.9%"},
      {"smiles": "CCc1nc2ccccc2c(C(=O)OCC(=O)NCCCN2CCCC2=O)c1C", "cytotoxicity": "-4.2%"},
      {"smiles": "O=C(NC1CCCCC1)NC1(C(=O)NCCCN2CCOCC2)CCCCC1", "cytotoxicity": "-1.8%"},
      {"smiles": "Cc1nc(-c2cn[nH]c2)c2cc(C)oc2n1", "cytotoxicity": "1.2%"},
      {"smiles": "O=C(NCc1ccco1)c1cc2ccccc2c(=O)o1", "cytotoxicity": "-3.4%"},
      {"smiles": "CCOc1ccc(C2N(c3ccc(OC)cc3)C(=O)C3CCCN32)cc1OC", "note": "(stereo unspecified)", "cytotoxicity": "2.1%"},
      {"smiles": "COc1ccccc1NC(=O)CN1CCC(n2nnc3cc(F)ccc32)CC1", "cytotoxicity": "-8.8%"},
      {"smiles": "CC(C)c1[nH]nc2c1C(C(C)C)C(C#N)=C(N)O2", "note": "(stereo unspecified)", "cytotoxicity": "-24.3%"},
      {"smiles": "CCN(CC)c1ccc(NC(=O)c2cc(OC)cc(OC)c2)c(C)c1", "cytotoxicity": "53.5% (active)"},
      {"smiles": "CCOc1ccc(-c2n[nH]c(C)c2Oc2ccccc2OC)c(O)c1", "cytotoxicity": "-2.5%"},
      {"smiles": "CN(C)S(=O)(=O)c1cccc(C(=O)OCC(=O)Nc2ccccc2OC(F)F)c1", "cytotoxicity": "0.1%"},
      {"smiles": "CCOC(=O)CSC1=C(C#N)C(c2ccc(F)cc2)C(C(C)=O)=C(C)N1", "note": "(stereo unspecified)", "cytotoxicity": "0.3%"},
      {"smiles": "CS(=O)(=O)N1CCc2cc(S(=O)(=O)N3CCN(Cc4ccc5c(c4)OCO5)CC3)ccc21", "cytotoxicity": "6.1%"},
      {"smiles": "Cc1noc(C)c1S(=O)(=O)Nc1ccc(C(=O)N2CCc3ccccc3C2)cc1", "cytotoxicity": "-2.2%"},
      {"smiles": "O=C(CN1CCN(c2ccccn2)CC1)Nc1ccc(OCc2ccccc2)cc1", "cytotoxicity": "3.7%"},
      {"smiles": "CCCCn1c(NC(C)=O)c(C#N)c2nc3ccccc3nc21", "cytotoxicity": "-2.1%"},
      {"smiles": "Cc1cccc(CN2CCN(C(c3ccccc3)c3ccc(Cl)cc3)CC2)c1", "note": "(stereo unspecified)", "cytotoxicity": "95.1% (active)"},
      {"smiles": "FC(F)(F)c1cc(-c2ccco2)nc(-n2cnc3ccccc32)n1", "cytotoxicity": "0%"},
      {"smiles": "COc1ccc(C/C(O)=C(\\C#N)c2nc3ccccc3s2)cc1", "cytotoxicity": "46.3%"},
      {"smiles": "O=C(Nc1ccc(N2CCOCC2)cc1)C1CCCN(S(=O)(=O)c2ccccc2)C1", "note": "(stereo unspecified)", "cytotoxicity": "0.2%"},
      {"smiles": "Cc1nc(NCc2ccco2)c2c3c(sc2n1)CCC3", "cytotoxicity": "56.1% (active)"},
      {"smiles": "CC(=O)OC[C@H]1O[C@@H](n2ncc(=O)[nH]c2=O)[C@H](OC(C)=O)[C@@H]1OC(C)=O", "cytotoxicity": "56.2% (active)"},
      {"smiles": "CCOC(=O)C(C)Oc1cccc2c(=O)n(CC(=O)N3CCc4ccccc43)ccc12", "note": "(stereo unspecified)", "cytotoxicity": "-7.3%"},
      {"smiles": "CCc1ccc(C2CC(=O)N3CN(c4ccccc4)CSC3=C2C#N)cc1", "note": "(stereo unspecified)", "cytotoxicity": "-1.3%"},
      {"smiles": "Fc1ccc(-c2nnc(-c3ccc(Cl)cc3Cl)o2)cc1", "cytotoxicity": "1.1%"},
      {"smiles": "CCS(=O)(=O)N1CCCC(C(=O)NCc2ccc3c(c2)OCO3)C1", "note": "(stereo unspecified)", "cytotoxicity": "-13.3%"},
      {"smiles": "CCOC(=O)c1c(NC(=O)CSc2n[nH]c(N)n2)sc(CC)c1C", "cytotoxicity": "-3.3%"},
      {"smiles": "CCOC(=O)c1[nH]c(C)c(C(=O)c2cc(F)ccc2F)c1C", "cytotoxicity": "72.2% (active)"},
      {"smiles": "CC(=O)N1CC=C2C(C#N)=C(N)C(C#N)(C#N)[C@H](c3ccoc3)[C@H]2C1", "cytotoxicity": "9.7%"},
      {"smiles": "COc1cc(O)c(NC(C)=O)c2nonc12", "cytotoxicity": "-7.7%"},
      {"smiles": "CC(C)c1[nH]nc2c1C(c1cccnc1)C(C#N)=C(N)O2", "note": "(stereo unspecified)", "cytotoxicity": "-15.1%"},
      {"smiles": "CCc1nnc(NC(=O)CSc2nccn2-c2cc(C)cc(C)c2)s1", "cytotoxicity": "7.6%"},
      {"smiles": "Cc1cccc(OCCCN2CCCCCC2)c1", "cytotoxicity": "19.3%"},
      {"smiles": "Cc1ccc(C(=O)NC(Cc2c[nH]c3ccccc23)C(=O)O)o1", "note": "(stereo unspecified)", "cytotoxicity": "-0.1%"},
      {"smiles": "Cc1[nH]nc(-c2ccc(O)cc2O)c1-c1ccc(Cl)cc1", "cytotoxicity": "60.1% (active)"},
      {"smiles": "CSc1nc2sc3c(c2c2nnnn12)CCC3", "cytotoxicity": "7.6%"},
      {"smiles": "COc1ccccc1-c1cc(C(=O)NCc2ccccc2)no1", "cytotoxicity": "17.1%"},
      {"smiles": "O=c1c2c3nc4ccccc4nc3n(/N=C/c3ccco3)c2ncn1CCC1=CCCCC1", "cytotoxicity": "23%"}
    ]}
  ]
}
